An excerpt weighted towards active compounds, which were near 3.6% of everything screened.
BoNT F protease = BoNT/F light chain protease inhibitors, primary screen, biochemical, flow cytometry, MLPCN library | Botulinum neurotoxin type F light chain protease (Clostridium botulinum) | actives 0.22% (n = 360,000) | inhibition, % at 10 µM | Multiplex microsphere protease cleavage assay; in the data active = inhibition above about 35%, passing the limit was not always enough; inconclusive = no clear call, values can overlap the other calls
Autofluor counter = compound fluorescence in toxin protease inhibitor counterscreen; compound autofluorescence counterscreen, microsphere flow cytometry; hits give high values; actives 3.1% (n = 360,000); fluorescence intensity (no concentration beside the values); AID 624483; in the data active = fluorescence intensity above about 16000; inconclusive = no clear call, values can overlap the other calls
BoNT A protease = BoNT/A light chain protease inhibitors, primary screen, biochemical, flow cytometry, MLPCN library; Botulinum neurotoxin type A light chain protease (Clostridium botulinum A str. ATCC 3502); multiplex microsphere protease substrate cleavage; inhibition, % at 10 µM; actives 0.17% (n = 360,000)
SARS 3CLpro inh = SARS-CoV 3CLpro protease inhibitors, primary screen, biochemical, quenched FRET | Replicase polyprotein 1ab (Severe acute respiratory syndrome coronavirus), P0C6X7 | recombinant SARS-CoV 3CLpro, quenched FRET peptide cleavage | inhibition, % at 6 µM | actives 0.14% (n = 290,000); in the data active = inhibition above about 12%
Anthrax LF prot = Bacillus anthracis LF protease inhibitors, primary screen, biochemical, multiplex microsphere, MLPCN library; multiplex microsphere protease cleavage assay; AID 588501, 2011; actives 0.12% (n = 360,000); inhibition, % at 10 µM
Target sequence (P15917 whole entry, looked up): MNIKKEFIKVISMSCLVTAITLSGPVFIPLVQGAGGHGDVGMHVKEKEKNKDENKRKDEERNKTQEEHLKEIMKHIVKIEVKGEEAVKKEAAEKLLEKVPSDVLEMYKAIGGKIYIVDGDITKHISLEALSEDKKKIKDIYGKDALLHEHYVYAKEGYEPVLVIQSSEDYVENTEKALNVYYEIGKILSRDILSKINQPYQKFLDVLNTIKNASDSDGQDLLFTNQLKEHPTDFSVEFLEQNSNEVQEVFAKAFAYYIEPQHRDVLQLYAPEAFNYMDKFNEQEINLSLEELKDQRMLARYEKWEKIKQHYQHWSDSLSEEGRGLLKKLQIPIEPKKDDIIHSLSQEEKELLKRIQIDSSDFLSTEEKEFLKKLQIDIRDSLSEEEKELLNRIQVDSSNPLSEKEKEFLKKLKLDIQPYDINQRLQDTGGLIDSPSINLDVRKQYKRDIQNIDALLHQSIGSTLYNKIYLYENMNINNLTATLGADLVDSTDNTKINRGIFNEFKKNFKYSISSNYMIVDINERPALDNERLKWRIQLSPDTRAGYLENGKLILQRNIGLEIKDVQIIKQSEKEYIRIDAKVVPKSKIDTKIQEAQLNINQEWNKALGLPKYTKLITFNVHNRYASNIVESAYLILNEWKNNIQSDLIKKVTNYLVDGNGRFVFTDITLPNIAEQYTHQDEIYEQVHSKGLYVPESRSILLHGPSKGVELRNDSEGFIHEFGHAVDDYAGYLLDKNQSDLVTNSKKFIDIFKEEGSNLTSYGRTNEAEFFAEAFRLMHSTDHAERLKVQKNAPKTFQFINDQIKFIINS
BJeLR viability = MLPCN primary cell-based screen for lethality selective to Ras in HRASV12 cells; BJeLR (HRASV12) viability, CellTiter-Glo ATP luminescence, 48 h; inhibition, % (no concentration beside the values); actives 0.17% (n = 300,000); in the data active = inhibition above about 50%; inconclusive = no clear call, values can overlap the other calls
Hits are given with their value. Rule as the data show it, unless noted: active = inhibition above about 30%; inconclusive = no clear call, values can overlap the other calls; inactive = below that.

`COC(=O)c1c(NC(=O)CSc2nnnn2-c2ccccc2)sc2c1CCC(C)C2` (stereo unspecified) gave BoNT F protease inactive, Autofluor counter inactive, BoNT A protease inactive, SARS 3CLpro inh inactive, Anthrax LF prot inactive and BJeLR viability inactive.
Screening Cc1ccccc1NC(=O)c1c(F)c(F)c(F)c(F)c1F returned BoNT F protease inactive, Autofluor counter 16318, BoNT A protease inactive, SARS 3CLpro inh inactive, Anthrax LF prot inactive and BJeLR viability inactive.
Screening C(=C\c1ccccc1)/CN1CCN(C(c2cc3ccccc3o2)c2nnnn2-c2ccc3c(c2)OCCO3)CC1 (stereo unspecified) returned BoNT F protease inactive, Autofluor counter inactive, BoNT A protease inactive and Anthrax LF prot inactive.
For C=CCn1c(SCc2nc3ccccc3c(=O)[nH]2)nnc1-c1cc2cc(Cl)ccc2o1 the results were BoNT F protease inactive, Autofluor counter inactive, BoNT A protease inactive, SARS 3CLpro inh inactive, Anthrax LF prot inactive and BJeLR viability inactive.
Screening N/C(CN1CCCC1=O)=N\O returned BoNT F protease inactive, Autofluor counter 24371, BoNT A protease inactive, SARS 3CLpro inh inactive, Anthrax LF prot inactive and BJeLR viability inactive.
Cc1cc(O)ccc1Nc1cc(-c2cccc(N(C)C)c2)ncn1 was read as BoNT F protease inactive, Autofluor counter inactive, BoNT A protease inactive and Anthrax LF prot inactive.
Screening CN(Cc1ccc(Cl)cc1Cl)C(=O)CCNC(=O)c1ccco1 returned BoNT F protease inactive, Autofluor counter inactive, BoNT A protease inactive and Anthrax LF prot inactive.
For CCOc1cccc(-c2nnc(SCC(=O)Nc3cccc(OC)c3)n2N)c1 the results were BoNT F protease inactive, Autofluor counter 21734, BoNT A protease inactive, SARS 3CLpro inh inactive, Anthrax LF prot inactive and BJeLR viability inactive.
Screening COc1ccccc1C(=O)Nc1ccc2c(c1)nc(CCNC(C)=O)n2C returned BoNT F protease inactive, Autofluor counter 21508, BoNT A protease inactive, SARS 3CLpro inh inactive, Anthrax LF prot inactive and BJeLR viability inactive.
`O=C(Nc1nncs1)c1cccc(S(=O)(=O)N2CCOCC2)c1` gave BoNT F protease inactive, Autofluor counter 16353, BoNT A protease inactive, SARS 3CLpro inh inactive, Anthrax LF prot inactive and BJeLR viability inactive.
Screening COC(=O)c1ccc(N/C=C/C(=O)c2ccccc2)cc1 returned BoNT F protease inconclusive, Autofluor counter inactive, BoNT A protease inactive, SARS 3CLpro inh inactive, Anthrax LF prot inactive and BJeLR viability inactive.
Cc1cc(/C=N/NC(=O)c2cc3ccccc3o2)c(C)n1C was read as BoNT F protease inactive, Autofluor counter inactive, BoNT A protease inactive, SARS 3CLpro inh inactive, Anthrax LF prot inactive and BJeLR viability inactive.
For CC1=CC(c2ccc(Cl)cc2)n2nc(NS(=O)(=O)c3ccc(C)cc3)nc2N1 (stereo unspecified) the results were BoNT F protease inactive, Autofluor counter 23033, BoNT A protease inactive, SARS 3CLpro inh inactive, Anthrax LF prot inactive and BJeLR viability inactive.
CCc1ccc(/C=C2/SC(=S)N(CCC(=O)Nc3cccnc3)C2=O)cc1 was read as BoNT F protease inactive, Autofluor counter inconclusive, BoNT A protease inactive, SARS 3CLpro inh inactive, Anthrax LF prot inactive and BJeLR viability 102.
Cc1ccc(NC(=O)c2c(C(F)(F)F)nn(C)c2SCc2ccc(Cl)cc2)cc1C was read as BoNT F protease inactive, Autofluor counter 18135, BoNT A protease inactive, SARS 3CLpro inh inactive, Anthrax LF prot inactive and BJeLR viability inactive.
Screening COc1ccccc1OCc1n[nH]c(=S)n1Cc1ccccc1 returned BoNT F protease inactive, Autofluor counter inactive, BoNT A protease inactive, SARS 3CLpro inh inactive, Anthrax LF prot inactive and BJeLR viability inactive.
For Cn1c(SCc2cccc(F)c2)nnc1-c1ccccn1 the results were BoNT F protease inactive, Autofluor counter 16789, BoNT A protease inactive, SARS 3CLpro inh inactive, Anthrax LF prot inactive and BJeLR viability inactive.
For N=c1c2c(-c3ccccc3)c(-c3ccccc3)n(Cc3ccccc3)c2ncn1CCO the results were BoNT F protease inactive, Autofluor counter 22944, BoNT A protease inconclusive, SARS 3CLpro inh inactive, Anthrax LF prot inactive and BJeLR viability inactive.
CC(=O)NC1C(=O)N(CC(C)C)c2ccccc21 (stereo unspecified) was read as BoNT F protease inactive, Autofluor counter 21274, BoNT A protease inactive, SARS 3CLpro inh inactive, Anthrax LF prot inactive and BJeLR viability inactive.
`CCOc1cc(CNCCc2ccc(S(N)(=O)=O)cc2)cc(Cl)c1OCc1ccccc1` gave BoNT F protease inactive, Autofluor counter inactive, BoNT A protease inactive, SARS 3CLpro inh inactive, Anthrax LF prot inactive and BJeLR viability inactive.
For O=C(/C=C/c1ccc([N+](=O)[O-])cc1)N(c1ccccn1)C1CCCCC1 the results were BoNT F protease inactive, Autofluor counter inactive, BoNT A protease inactive, SARS 3CLpro inh inactive, Anthrax LF prot inactive and BJeLR viability inactive.
COc1ccc(OCC(=O)Nc2cccc(-c3nc4ccccc4[nH]3)c2)cc1 was read as BoNT F protease inactive, Autofluor counter 24148, BoNT A protease inconclusive, SARS 3CLpro inh inactive, Anthrax LF prot inactive and BJeLR viability inactive.
Screening COn1c(-c2ccc(Cl)cc2)nc2ncccc21 returned BoNT F protease inconclusive, Autofluor counter inactive, BoNT A protease inactive, SARS 3CLpro inh inactive, Anthrax LF prot inactive and BJeLR viability inactive.
For Cc1cc(C(=O)CSc2nc3ccccc3[nH]2)c(C)n1CC1CCCO1 (stereo unspecified) the results were BoNT F protease inactive, Autofluor counter 17964, BoNT A protease inactive, SARS 3CLpro inh inactive, Anthrax LF prot inactive and BJeLR viability inactive.
`CCN1C(=O)c2ccc(C(=O)NCc3ccc4c(c3)OCO4)cc2C1=O` gave BoNT F protease inactive, Autofluor counter 16137, BoNT A protease inactive, SARS 3CLpro inh inactive, Anthrax LF prot inactive and BJeLR viability inactive.
For CCOC(=O)C1CCCN(C(=O)/C(=C/c2ccco2)NC(=O)c2ccccc2)C1 (stereo unspecified) the results were BoNT F protease inactive, Autofluor counter inactive, BoNT A protease inactive, SARS 3CLpro inh inactive, Anthrax LF prot 31 and BJeLR viability inactive.
`C=CCn1c(SCC(=O)N(CC)CC)nc(O)cc1=O` gave BoNT F protease inactive, Autofluor counter 23021, BoNT A protease inconclusive, SARS 3CLpro inh inactive, Anthrax LF prot inactive and BJeLR viability inactive.
For COc1ccc(CNCCc2ccc(Cl)cc2)cc1OCc1ccccc1 the results were BoNT F protease inactive, Autofluor counter inactive, BoNT A protease inactive, SARS 3CLpro inh inactive, Anthrax LF prot inactive and BJeLR viability inactive.

Assay outcomes from PubChem.
